From PubChem BioAssay (NCATS)
Results filed as inconclusive are left out. Unmarked numbers belong to inactive results. Active and inactive are the calls of the source. Calls come from the whole dose curve; as a rule, active = well fitted inhibition curve with a large enough effect; inconclusive = small, poorly fitted or top-dose-only effect; inactive = flat fitted curve, though single readings scatter.

Key:
CRL-7250 = normal cell line; experiment: Cytotoxic Profiling of Annotated Libraries Using Quantitative High-Throughput Screening (AID 1296008); details: Five cell lines viability, CellTiter-Glo ATP luminescence, 48-72 h; max response: stronger effect = lower value; for max response: % is set by controls: 0 for no effect and ±100 for the full control effect
In short: (§1)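 Cells exposed to compounds for 48 or 72 hr at 37 degrees Celsius. Viability read as ATP-coupled luminescence with CellTiter-Glo after 10 min at room temperature.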

HEK293 = experiment: as above; details: Five cell lines viability, CellTiter-Glo ATP luminescence, 48-72 h; max response: stronger effect = lower value
In short: as §1

PC15 = experiment: qHTS profiling for inhibitors of Plasmodium falciparum proliferation (AID 504749); details: P. falciparum in erythrocytes, SYBR Green DNA, 72 h
In short: (§2)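 SYBR Green fluorescence (ex 485 nm, em 535 nm) reports parasite DNA after 72 h compound exposure of infected red cells at 0.3% parasitemia, 2.5% hematocrit; signal normalized to 0.29 uM artemisinin and vehicle wells.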

PC26 = experiment: as above; details: P. falciparum in erythrocytes, SYBR Green DNA, 72 h
In short: as §2

SC27B = experiment: as above; details: P. falciparum in erythrocytes, SYBR Green DNA, 72 h
In short: as §2

TAB109 = experiment: as above; details: P. falciparum in erythrocytes, SYBR Green DNA, 72 h
In short: as §2

TAB113 = experiment: as above; details: P. falciparum in erythrocytes, SYBR Green DNA, 72 h
In short: as §2

TAB165 = experiment: as above; details: P. falciparum in erythrocytes, SYBR Green DNA, 72 h
In short: as §2

W2 = experiment: as above; details: P. falciparum in erythrocytes, SYBR Green DNA, 72 h
In short: as §2

PC49 = experiment: as above; details: P. falciparum in erythrocytes, SYBR Green DNA, 72 h
In short: as §2
Note: nearly all actives have a fitted effect of over 60% in size.
Potency is the fitted concentration of half-maximal effect.

With `C#CCN(Cc1cc2c(=O)[nH]c(C)nc2cc1Br)c1ccc(C(=O)NCc2cccnc2)cc1` the Potency (CRL-7250) was 0.0517 µM (active) and the Potency (HEK293) was 0.0046 µM (active).
For `NC(=O)c1csc(C2OC(CO)C(O)C2O)n1` (stereo not given), the max response (HEK293) was -9.16%.
`O=C(Nc1ccccc1-c1cn2c(CN3CCNCC3)csc2n1)c1ccc2ccccc2n1` was tested, and the outcome (CRL-7250) was “inactive” and the max response (HEK293) was -4.98%.
With `O=C(O)CC(=O)OC[C@H]1O[C@@H](Oc2ccc3c(c2)OC[C@H]2c4cc5c(cc4O[C@@H]32)OCO5)[C@H](O)[C@@H](O)[C@@H]1O` the max response (CRL-7250) was -24.1% and the outcome (HEK293) was “inactive”.
Work on `CC(=O)OC12COC1CC(O)C1(C)C(=O)C(O)C3=C(C)C(OC(=O)C(O)C(NC(=O)OC(C)(C)C)c4ccccc4)CC(O)(C(OC(=O)c4ccccc4)C21)C3(C)C` (stereo not given) yielded a max response (HEK293) of -76.3%.
In the case of `COc1ccc(-c2ccc3c(N4CCOCC4)nc(N4CC(C)OC(C)C4)nc3n2)cc1CO` (stereo not given), the Potency (HEK293) is reported as 1.16 µM (active).
For `NC1CCC(Nc2cc(-c3cccc(NCc4cccc(F)c4)n3)c(Cl)cn2)CC1` (stereo not given), the Potency (HEK293) was 0.259 µM (active).
With `COc1c2c(c(CO)c3c1C(=O)OC3)OC1(C)CCC3(O)C(C)(C)OC(=O)CCC3(C)C1C2` (stereo not given) the outcome (HEK293) was “inactive”.
In the case of `CN1CCC(Nc2nc(Nc3ccc(Oc4ccccc4)cc3)c3c(=O)[nH]cc(Br)c3n2)CC1`, the Potency (HEK293) is reported as 2.31 µM (active).
With `CC(C)C(C#N)O[C@@H]1O[C@H](CO[C@@H]2O[C@@H](C)[C@H](O)[C@@H](O)[C@H]2O)[C@@H](O)[C@H](O)[C@H]1O` (stereo not given in full) the max response (CRL-7250) was -4.82% and the max response (HEK293) was 0.693%.
With `Cc1cc(N(C)C)ccc1-c1nc2ccc(-c3nc4ccc(N5CCN(C)CC5)cc4[nH]3)cc2[nH]1` the Potency (HEK293) was 8.2 µM (active).
Work on `COc1cc(Br)c(S(=O)(=O)Nc2ccc(C(F)(F)F)c(O[C@@H]3CCN(C)C3)c2)cc1OC` yielded a max response (CRL-7250) of -0.0326% and a max response (HEK293) of -36.5%.
`O=C(NOCC(O)CO)c1ccc(F)c(F)c1Nc1ccc(I)cc1F` (stereo not given) was tested, and the Potency (CRL-7250) was 4.61 µM (active) and the max response (HEK293) was 2.15%.
In the case of `C[C@@H]1CCC2C(C)(C)[C@H](O)CC[C@]2(C)[C@@]12Cc1c(O)cc3c(c1O2)CNC3=O` (stereo not given in full), the max response (CRL-7250) is reported as -75.1% and the max response (HEK293) is reported as -94.6%.
In the case of `Cc1nc(Nc2n[nH]c3c2CN(C(=O)NC(CN(C)C)c2ccccc2)C3(C)C)c2sccc2n1` (stereo not given), the Potency (HEK293) is reported as 0.0146 µM (active).
In the case of `CC[C@]1(O)CC2CN(CCc3c([nH]c4ccccc34)[C@@](C(=O)OC)(c3cc4c(cc3OC)N(C)[C@H]3[C@@](O)(C(=O)OC)[C@H](OC(C)=O)[C@]5(CC)C=CCN6CC[C@]43[C@@H]65)C2)C1` (stereo not given in full), the Potency (PC15) is reported as 5.01 µM (active), the Potency (PC26) is reported as 1.69 µM (active) and the Potency (SC27B) is reported as 3.55 µM (active). The Potency (TAB109) was 1 µM (active), the Potency (TAB113) was 3.98 µM (active) and the Potency (TAB165) was 2 µM (active). For the same molecule, the Potency (W2) was 0.478 µM (active), the Potency (CRL-7250) was 0.259 µM (active) and the Potency (HEK293) was 0.0651 µM (active).
Molecule `COC1C(=O)CCC2(CO2)C1(O)C1(C)OC1CC=C(C)C` (stereo not given) has a max response (CRL-7250) of -21.3% and a max response (HEK293) of -34.7%.
Molecule `CC1OC(OC2C(C)OC(OC3C(O)C(CO)OC(O[C@H]4CC[C@@]5(C)C(CC[C@]6(C)C5CC=C5C7[C@@H](C)[C@H](C)CC[C@]7(C(=O)O)CC[C@]56C(=O)O)C4(C)C)C3O)C(O)C2O)C(O)C(O)C1O` (stereo not given in full) has a max response (HEK293) of -6.08%.
With `CC1=CC(=O)[C@]2(O[C@@H]3O[C@@H](C)[C@H](O)[C@@H](O)[C@H]3OC(=O)/C=C/c3ccccc3)C=CO[C@@H](O[C@@H]3O[C@H](CO)[C@@H](O)[C@H](O)[C@H]3O)[C@H]12` the max response (HEK293) was -1.41%.
For `CNC(=O)c1ccccc1Nc1cc(Nc2ccc(N3CCOCC3)cc2OC)ncc1C(F)(F)F`, the Potency (HEK293) was 6.51 µM (active).
For `C[C@@H]1[C@H]2[C@H](O[C@@H]3O[C@H](CO)[C@@H](O)[C@H](O)[C@H]3O)OC=C(C(=O)O)[C@H]2C[C@@H]1O`, the outcome (CRL-7250) was “inactive” and the max response (HEK293) was -5.11%.
In the case of `COc1cccc(C(=O)N2CCN(C(=O)COc3cccc(C)c3)CC2)c1OC`, the outcome (CRL-7250) is reported as “inactive” and the max response (HEK293) is reported as -16.5%.
Work on `O=C1CCC=CC1(O)C(=O)OCc1ccccc1O[C@@H]1O[C@H](CO)[C@@H](O)[C@H](O)[C@H]1O` (stereo not given in full) yielded a max response (CRL-7250) of -18.5% and a max response (HEK293) of -24.1%.
With `CC(=O)O[C@H]1C(=O)[C@@]2(C)[C@H]([C@H](OC(=O)c3ccccc3)[C@]3(O)C[C@H](OC(=O)[C@H](O)[C@@H](NC(=O)c4ccccc4)c4ccccc4)C(C)=C1C3(C)C)[C@]1(OC(C)=O)CO[C@@H]1C[C@@H]2O` the Potency (PC15) was 1.41 µM (active), the Potency (PC26) was 0.536 µM (active) and the Potency (PC49) was 2 µM (active). The Potency (SC27B) was 1.26 µM (active), the Potency (TAB109) was 0.355 µM (active) and the Potency (TAB113) was 1.26 µM (active). For the same molecule, the Potency (TAB165) was 0.282 µM (active) and the Potency (W2) was 0.169 µM (active).
